Assay results: PubChem BioAssay (NCI)
This is part of a sample that, as a whole, favours compounds with a hit. Of some 83,000 tested, about 20% had one in any assay.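 A percent growth of 40 corresponds to 60% growth inhibition; 0 means no net growth; -100 means all cells died. Active threshold: below 10.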 Unmarked numbers belong to inactive results. Active and inactive are the calls of the source.

Tests used:
Experiment in all cases: NCI-60 one-dose screen, 48 h (100 = growth as untreated, 0 = no growth, -100 = all killed)
Conditions in all cases: 10 µM unless noted
[1] = tested on: SK-MEL-2 melanoma
[2] = tested on: SN12C renal
[3] = tested on: UO-31 renal
[4] = tested on: TK-10 renal
[5] = tested on: ACHN renal
[6] = tested on: CAKI-1 renal
[7] = tested on: A498 renal
[8] = tested on: MOLT-4 leukemia
[9] = tested on: SR leukemia
[10] = tested on: RPMI-8226 leukemia
[11] = tested on: OVCAR-8 ovarian
[12] = tested on: OVCAR-5 ovarian
[13] = tested on: OVCAR-4 ovarian
[14] = tested on: SK-OV-3 ovarian
[15] = tested on: IGROV1 ovarian
[16] = tested on: OVCAR-3 ovarian
[17] = tested on: NCI/ADR-RES ovarian
[18] = tested on: HS 578T breast
[19] = tested on: CCRF-CEM leukemia

SMILES | growth [1] | growth [2] | growth [3] | growth [4] | growth [5] | growth [6] | growth [7] | growth [8] | growth [9] | growth [10] | growth [11] | growth [12] [%] | growth [13] [%] | growth [14] | growth [15] | growth [16] | growth [17] [%] | growth [18] [%] | growth [19]
O=S(=O)(O)CCl | 104% | 98.8% | 91.6% | 92% | 103% | 103% | 111% | 99.4% | 84.9% | 98.7% | 100% | 98.3 | 105 | 107% | 106% | 106% | 103 |  | 
COc1ccc([N+](=O)[O-])c(/C=C/C(=O)c2ccccn2)c1 | 114% | 81.2% | 73.3% | 126% | 68.9% | 71.7% | 83.3% | 13.3% | 26.5% | 52.6% |  | 90.5 | 72.2 | 96% | 60.8% | 86.1% |  | 91.4 | 
Clc1ccc(-c2nc(-c3ccco3)cn3ccnc23)cc1 | 100% | 65.7% | 7.06% (active) | 11.9% | 8.59% (active) | 50.2% |  | 80% | 63.4% | 52.9% | 49.8% | 87.9 | 41.3 | -14.7% (active) | 40.7% | 50.7% | 70.1 | 74 | 78.4%
NC(=O)NC(=O)/C=C/C(=O)OCCCl | 113% | 104% | 89.2% | 72.1% | 79.9% | 99.6% | 103% | 96.9% | 96.8% | 93.3% | 90.7% | 96.9 | 107 | 105% | 109% | 106% | 109 |  | 
CC(=O)Nc1nc(C(=O)N2N=C(C)/C(=C/c3ccccc3)C2=O)cs1 | 94.6% | 109% | 80.9% | 107% | 99.9% | 98.9% | 120% | 95.8% | 90.7% | 102% | 105% | 99.9 | 110 | 97.6% |  |  |  | 111 | 
Nc1c(C(=O)Nc2cccc(C(F)(F)F)c2)sc2nc3c(cc12)CCCCCC3 | 51.4% | 5.73% (active) | -2.04% (active) | 5% (active) | -35.6% (active) | 20.8% | -28.3% (active) | 45.6% | 21.1% |  | -37.4% (active) | 12.8 |  | 2.08% (active) | 14.6% | 0.0711% (active) | 12 | 29.5 | 
CC(C)CCN(CCCNc1c2c(nc3ccccc13)CCCC2)CCC(C)C | 109% | 89.7% | 56.5% | 93.8% | 98% | 76.5% |  | 70.7% | 5.77% (active) | 56.4% | 91.1% | 83.6 | 66.3 | 94.3% | 81.8% | 93.9% | 87.8 | 87.6 | 74.3%
O=C(CCl)NCCNc1nccc(Nc2ccc(S(=O)(=O)Nc3ccccn3)cc2)n1 | 32.8% | 13.5% | 47.4% | 50% | 25.6% | 10.3% |  | 23.8% | 19.4% | 14.8% | 32.7% | 15.7 | 29.4 | 61.9% | 8.94% (active) | -6.7% (active) | 46.5 | 73.1 | 12.3%
COc1ccc(C(=O)c2cc(OC)c(OC)c(OC)c2)cc1/C=C/C(=O)c1ccc(O)cc1 | 14.8% | 17.7% | 36.4% | 75.1% | -62.8% (active) | 24.8% |  | 15.5% | 10.6% | 9.18% (active) | 22.3% | 69.5 | 43.6 | 18.5% | 45.9% | -10.5% (active) | 16.2 | 43.4 | 10.7%
CCn1cc(C(=O)O)c(=O)c2cc(F)c(N3CCN(S(=O)(=O)c4cccc5ccccc45)CC3)cc21 | 8.82% (active) | 11.9% | -19.7% (active) | 26% | -3.57% (active) | 0.945% (active) |  | 8.41% (active) | 2.85% (active) | 6.47% (active) | 8.43% (active) | 15.5 | 23.9 | 15.6% | 13.7% | -6.25% (active) | 21.4 |  | 12.1%
CN(C)c1ccc(/C=C\N=Nc2ccc(Br)cc2)cc1 | 72% | 65.8% | 32.6% | 68.5% | 60.4% | 51.5% |  | 29.2% | 21% | 50.2% | 46.5% | 76.6 |  | 92.8% | 66.7% | 67.9% | 52.3 | 102 | 29.7%
COc1cc(OC)c(C(=O)/C=C/c2ccc(C#N)cc2)c(OC)c1 | -11% (active) | 19.6% | 32.4% | 19.1% | 17.5% | 18.5% |  | 14.3% | 6.75% (active) | 4.28% (active) | 11.7% | 41.8 | 32.8 | 17.2% | 14% | 8.04% (active) | 24.1 | 32 | 7.44% (active)
CC1=C(C#N)C(C)(C)C(C#N)=C(C)N1 | 109% | 99.5% | 91.1% | 103% | 101% | 103% |  | 102% | 95.8% | 98.3% | 100% | 87.7 | 99.2 |  | 121% | 107% |  | 102 | 98%
COc1ccc(S(=O)(=O)NCCNc2nccc(-c3c(-c4ccccc4)nc4sccn34)n2)cc1 | 2.98% (active) | 27.5% | 18.6% | 47% | 10.3% | 18.3% |  | 5.16% (active) | 12.8% | 27.4% | 26.7% | 73.8 | 27.8 | 23% | 6.6% (active) | 12.4% | 17.1 | 47 | 22.8%
O=C(NNC(=S)Nc1ccccc1)c1ccccn1 | 85.6% | 43.7% | 19.8% | 50.2% | 16.4% | 5.93% (active) |  | 13.8% | 9.67% (active) | 37.6% | 23.2% | 51.3 | 20.1 | 33.5% | 21.2% | 33.6% | 24.7 |  | 18.8%
O=C1Nc2ccc(Br)cc2C1=N/C=c1\[nH]c(=O)/c(=C/c2ccc(Cl)cc2)s1 | 99.7% | 102% | 85.2% | 101% | 90.8% | 101% |  | 90.9% | 81.6% | 98.2% | 93.6% | 106 | 108 | 91.4% |  |  | 104 | 100 | 87.9%
O=S(=O)(NCCCNc1nccc(-c2c(-c3ccc(O)cc3)nc3sccn23)n1)c1ccc(F)cc1 | -42.5% (active) | 10% | 9.16% (active) | 26.6% | -5.95% (active) | 11.6% |  | 2.05% (active) | 3.07% (active) | -13% (active) | 14.2% | 14.4 | 14.9 | -4.21% (active) | 5.53% (active) | 23% | 48.9 | 11.5 | 8.07% (active)
O=C(CNc1c(Cl)cccc1Cl)Nc1ccc(-c2nc3ccccc3s2)cc1 | 84.8% | 48% | 73.7% | 106% | 42.3% | 28.8% |  | 5.63% (active) | 10.7% | 59.8% | 66.7% | 110 | 17.5 | 97.8% | 49.3% | 54.4% | 64 |  | 2.24% (active)
